Screening results as filed in PubChem BioAssay.
In the library only some 1.1% were active in any assay of this set; here they are far more common.
MOR-DOR ag-1: OPRM1-OPRD1 heterodimerization agonism. P35372+P41143. AID 504326. activation, % at 9.3 µM. cells, luminescence. hit rate 0.3% among 340,000;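 note: 0% = vehicle-treated cells and 100% = reference agonist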
Target sequence (P35372 whole entry, looked up): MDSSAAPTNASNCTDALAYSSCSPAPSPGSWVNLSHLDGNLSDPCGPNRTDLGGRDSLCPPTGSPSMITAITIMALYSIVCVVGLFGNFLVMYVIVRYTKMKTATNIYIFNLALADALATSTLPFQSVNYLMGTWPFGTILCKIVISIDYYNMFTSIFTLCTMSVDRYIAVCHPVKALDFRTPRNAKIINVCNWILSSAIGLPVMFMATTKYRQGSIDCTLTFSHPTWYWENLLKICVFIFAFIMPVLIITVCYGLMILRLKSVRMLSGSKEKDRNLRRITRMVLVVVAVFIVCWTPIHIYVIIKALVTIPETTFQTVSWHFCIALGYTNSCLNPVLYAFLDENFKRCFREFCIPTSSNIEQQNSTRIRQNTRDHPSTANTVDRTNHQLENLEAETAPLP
Target sequence (P41143 whole entry, looked up): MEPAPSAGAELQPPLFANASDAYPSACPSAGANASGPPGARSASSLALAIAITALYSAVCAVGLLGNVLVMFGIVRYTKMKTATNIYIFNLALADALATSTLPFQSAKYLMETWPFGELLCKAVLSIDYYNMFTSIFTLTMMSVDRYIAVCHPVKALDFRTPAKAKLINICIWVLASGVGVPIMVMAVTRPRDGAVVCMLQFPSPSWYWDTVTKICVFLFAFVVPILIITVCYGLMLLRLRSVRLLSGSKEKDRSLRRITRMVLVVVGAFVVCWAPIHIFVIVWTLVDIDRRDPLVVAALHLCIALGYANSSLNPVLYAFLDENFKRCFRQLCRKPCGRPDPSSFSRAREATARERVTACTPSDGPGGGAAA
HTR5A ag ctr: activates human HTR5A in OPRM1-OPRD1 agonist counter-screen. AID 504692. HTR5A agonist assay, luminescence, cell-based. hit rate 0.61% among 340,000. activation, % at 9.3 µM; in the data active = activation mostly above about 9.5%, no sharp cut-off; inactive = mostly below about 7.6%;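 note: 0% = cells with vehicle only and 100% = reference agonist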
HTR5A inv ctr: counter-screen for OPRM1-OPRD1 inverse agonists: human HTR5A inverse agonism. P47898. HTR5A cell line, luminescence. inhibition, % at 9.3 µM. hit rate 0.083% among 340,000. AID 504634; in the data active = inhibition mostly above about 23%, no sharp cut-off; inactive = mostly below about 18%;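 note: 0% = cells with DMSO and 100% = no-cell wells with DMSO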
MOR-DOR inv ag-1: mu-delta opioid heterodimer inverse agonism. P35372+P41143. cell-based MOR-DOR heterodimer luminescence. inhibition, % at 9.3 µM. hit rate 0.21% among 340,000. AID 504357; in the data active = inhibition above about 22%, passing the limit was not always enough;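 note: 0% = cells with DMSO and 100% = wells without cells with DMSO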
MOR-DOR inv ag-2: inverse agonist of OPRM1-OPRD1 heterodimerization in HTR5A counter-screen | shares compounds with HTR5A inv ctr | U2OS counter-screen cells, complementation luminescence | inhibition, % at 9.3 µM | 190 tested, under 10 active; call rule not given here;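 note: 0% = cells with DMSO and 100% = wells without cells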
HTR5A inv conf: HTR5A (human) inverse agonism, confirmation | HTR5A-expressing cells, luminescence | 190 tested, under 10 active | inhibition, % at 9.3 µM | shares compounds with HTR5A inv ctr; call rule not given here;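 note: 0% = cells with DMSO and 100% = no cells with DMSO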
MOR-DOR ag-2: opioid heterodimer agonism, HTR5A counter-screen. activation, % at 9.3 µM. AID 504913. shares compounds with HTR5A ag ctr. hit rate 13% among 800. U2OS counter-screen cells, complementation luminescence, 3 h
HTR5A ag conf: HTR5A (human) agonism, confirmation | shares compounds with HTR5A ag ctr | HTR5A agonist cell assay, luminescence | activation, % at 9.3 µM | hit rate 17% among 800; in the data active = activation above about 17%;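 note: 0% = cells with vehicle only and 100% = full reference agonist response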
* hit, by the source's call. Cut-off read from the data, not from the text of the source, unless noted: active = activation above about 18%; inactive = the rest.

What do the screens show for `Brc1ccc(CNc2ccc3ncccc3c2)cc1`?
MOR-DOR ag-1: 0; HTR5A ag ctr: 5; HTR5A inv ctr: -21; MOR-DOR inv ag-1: -2

Results for COC(=O)c1ccccc1-c1c2ccc(=N)cc-2oc2cc(N)ccc12 ?
MOR-DOR ag-1: -5; HTR5A ag ctr: -10; HTR5A inv ctr: 35*; MOR-DOR inv ag-1: 27; MOR-DOR inv ag-2: 13; HTR5A inv conf: 30

How did CC(Sc1ccccc1)C(=O)NNC(=O)c1ccncc1 (stereo not drawn) do in these assays?
MOR-DOR ag-1: 4; HTR5A ag ctr: 4; HTR5A inv ctr: -12; MOR-DOR inv ag-1: -25

Results for Cc1nn(CC(=O)c2ccc3c(c2)OCCO3)c(=O)c(C#N)c1C ?
MOR-DOR ag-1: 1; HTR5A ag ctr: 2; HTR5A inv ctr: -9; MOR-DOR inv ag-1: -3

How did Fc1ccc(N2Cc3ccsc3C=N2)cc1 do in these assays?
MOR-DOR ag-1: -2; HTR5A ag ctr: 1; HTR5A inv ctr: -3; MOR-DOR inv ag-1: 12

How did COc1ccc(CNc2ncnc3sccc23)cc1 do in these assays?
MOR-DOR ag-1: 1; HTR5A ag ctr: -9; HTR5A inv ctr: 25*; MOR-DOR inv ag-1: -6; MOR-DOR inv ag-2: -12; HTR5A inv conf: -5

Results for COc1cc(C#Cc2c(-c3cncn3C)n(C)c3ccc(-c4ccc(CN5CCOCC5)cc4)cc23)cc(OC)c1 ?
MOR-DOR ag-1: 2; HTR5A ag ctr: 16*; HTR5A inv ctr: -27; MOR-DOR inv ag-1: -11; MOR-DOR ag-2: 20*; HTR5A ag conf: 4

What do the screens show for `Cn1nc(C(=O)OCC(=O)N2CCc3ccccc32)c2ccccc2c1=O`?
MOR-DOR ag-1: -2; HTR5A ag ctr: 2; HTR5A inv ctr: -7; MOR-DOR inv ag-1: 13

What do the screens show for `Cc1ccc(NC(=O)CNC(=O)COc2ccccc2)nc1`?
MOR-DOR ag-1: -3; HTR5A ag ctr: -20; HTR5A inv ctr: 49*; MOR-DOR inv ag-1: 13; MOR-DOR inv ag-2: inactive; HTR5A inv conf: -5

How did CCOC(=O)N1CCN(c2ccc(S(=O)(=O)N3CCC(C)CC3)cc2[N+](=O)[O-])CC1 do in these assays?
MOR-DOR ag-1: 2; HTR5A ag ctr: 3; HTR5A inv ctr: -7; MOR-DOR inv ag-1: -7

What do the screens show for `Cc1cc(C)c(COc2ccc(/C=N/n3c(C)n[nH]c3=S)cc2)c(C)c1`?
MOR-DOR ag-1: 3; HTR5A ag ctr: -10; HTR5A inv ctr: 37*; MOR-DOR inv ag-1: -14; MOR-DOR inv ag-2: -51; HTR5A inv conf: -7

How did CCc1cccc2c(C(=O)CN3C(=O)N(C)C4(CCCCC4)C3=O)c[nH]c12 do in these assays?
MOR-DOR ag-1: -3; HTR5A ag ctr: 3; HTR5A inv ctr: -6; MOR-DOR inv ag-1: 13

What do the screens show for `CCCCCNc1nc2sc3c(c2c(=O)n1-c1cccc(Cl)c1)CCN(C)C3`?
MOR-DOR ag-1: 0; HTR5A ag ctr: 1; HTR5A inv ctr: -2; MOR-DOR inv ag-1: 2

How did Oc1c(C(c2ccccn2)N2CCCCC2)cc(Cl)c2cccnc12 (stereo not drawn) do in these assays?
MOR-DOR ag-1: 9; HTR5A ag ctr: -10; HTR5A inv ctr: 29*; MOR-DOR inv ag-1: -43; MOR-DOR inv ag-2: 6; HTR5A inv conf: 5

How did Cc1onc(-c2ccccc2)c1C(=O)Nc1nnc(N2CCCCCC2)s1 do in these assays?
MOR-DOR ag-1: -5; HTR5A ag ctr: -8; HTR5A inv ctr: 25*; MOR-DOR inv ag-1: 28; MOR-DOR inv ag-2: -6; HTR5A inv conf: 2

How did C=CCn1c(SCC(=O)Nc2ccccc2C)nc2sc(C)c(C)c2c1=O do in these assays?
MOR-DOR ag-1: 3; HTR5A ag ctr: 1; HTR5A inv ctr: -20; MOR-DOR inv ag-1: -16

How did O=C(COC(=O)c1cc(=O)[nH]c2ccccc12)NCCc1ccccc1 do in these assays?
MOR-DOR ag-1: -1; HTR5A ag ctr: 0; HTR5A inv ctr: 1; MOR-DOR inv ag-1: 6

What do the screens show for `CCOc1cc(CN2CCN(c3cccc(C(F)(F)F)c3)CC2)ccc1OC`?
MOR-DOR ag-1: 3; HTR5A ag ctr: 6; HTR5A inv ctr: -17; MOR-DOR inv ag-1: -15

What do the screens show for `Cc1sc2nc[nH]c(=S)c2c1-c1ccccc1`?
MOR-DOR ag-1: 0; HTR5A ag ctr: -6; HTR5A inv ctr: 14; MOR-DOR inv ag-1: -1

Results for COc1ccc(Cl)cc1C(=O)NNC(=O)COC(=O)CCN=C1NS(=O)(=O)c2ccccc21 ?
MOR-DOR ag-1: -6; HTR5A ag ctr: -29; HTR5A inv ctr: 71*; MOR-DOR inv ag-1: 29; MOR-DOR inv ag-2: -20; HTR5A inv conf: -138

What do the screens show for `CCOc1ccc2nc(NC3=NC(c4ccc(OC)cc4)CC(=O)N3)nc(C)c2c1` (stereo not drawn)?
MOR-DOR ag-1: 13; HTR5A ag ctr: 6; HTR5A inv ctr: -25; MOR-DOR inv ag-1: -77

What do the screens show for `Cn1cc(S(=O)(=O)NCc2cccs2)c(=O)n(C)c1=O`?
MOR-DOR ag-1: -1; HTR5A ag ctr: 19*; HTR5A inv ctr: -58; MOR-DOR inv ag-1: 5; MOR-DOR ag-2: 1; HTR5A ag conf: -1

How did O=[N+]([O-])c1ccc(O)c(N=Cc2sc3ccccc3c2O)c1 do in these assays?
MOR-DOR ag-1: -3; HTR5A ag ctr: -1; HTR5A inv ctr: 46*; MOR-DOR inv ag-1: 14; MOR-DOR inv ag-2: -7; HTR5A inv conf: 19

How did O=C(COC(=O)c1cccnc1)Nc1ccccc1 do in these assays?
MOR-DOR ag-1: -3; HTR5A ag ctr: 3; HTR5A inv ctr: -8; MOR-DOR inv ag-1: 12

Results for O=C(NN1C(=O)/C(=C/c2ccc(O)c([N+](=O)[O-])c2)SC1=S)c1ccccc1Cl ?
MOR-DOR ag-1: -5; HTR5A ag ctr: -3; HTR5A inv ctr: 28*; MOR-DOR inv ag-1: 26; MOR-DOR inv ag-2: -71; HTR5A inv conf: 1

What do the screens show for `O=C(NN1C(=O)/C(=C/c2ccc(O)c(O)c2)SC1=S)c1ccccc1`?
MOR-DOR ag-1: -6; HTR5A ag ctr: -8; HTR5A inv ctr: 31*; MOR-DOR inv ag-1: 30; MOR-DOR inv ag-2: -173; HTR5A inv conf: -2

How did Cn1nccc1C(=O)NC1CCCc2c1cnn2-c1ccc(C(C)(C)C)cc1 (stereo not drawn) do in these assays?
MOR-DOR ag-1: -2; HTR5A ag ctr: 7; HTR5A inv ctr: -1; MOR-DOR inv ag-1: 12
